This is an account of results in PubChem BioAssay (NCATS).

Values joined by “and” are separate entries in the source; they are usually repeats but may differ in a detail not shown here. Equal entries are not always repeated. A number with no mark means an inactive call. Inconclusive results are not listed. Active and inactive are the calls of the source. Unless noted, calls follow the shape of the dose curve; as a rule, active = well fitted curve in the direction sought with a large enough effect; inconclusive = small, poorly fitted or top-dose-only effect, or another doubt; inactive = no such curve, though single readings can be large; an effect the other way counts as inactive or inconclusive.

Assay [1] in a line: Cell Viability - NIH 3T3 (AID 541).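 Also: cells exposed to compound for 40 hours; nearly all actives have a fitted effect of over 25% in size.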 Also: potency is read from the fitted curve at half-maximal effect.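 As to activity change, negative = cytotoxicity: plate controls were DMSO alone for no effect and tamoxifen positive control for full effect.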 The note with it: NIH 3T3 cell viability, qHTS; activity change, negative = cytotoxicity: at 92.2 µM (top of the series). The method, boiled down:
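AC50 values reflect concentration-dependent loss of intracellular ATP in NIH 3T3 cells after 40 hr treatment in complete culture medium, quantified by luciferase-based luminescence.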
(Quantitative high-throughput screening tests each substance at several concentrations.)

Assay [2] in a line: Cellular Toxicity (caspase-3) H-4-II-E (AID 663).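 Also: cells exposed to compound for 16 hr before readout.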 The note with it: H-4-II-E rat hepatoma; Potency: caspase-3 activation; series mostly up to 92.2 µM. The method, boiled down:
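Luminescence from caspase-cleaved aminoluciferin substrate, read 20 min after reagent addition, reports caspase 3/7 activation in rat H-4-II-E cells after 16 hr compound exposure. Normalized to DMSO (basal) and 100 uM tamoxifen (100%); AC50 from Hill fits.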

The target in assay [3] is Cytochrome P450 3A4 (Homo sapiens) (UniProt P08684). The assay is described as follows: qHTS Assay for Inhibitors and Substrates of Cytochrome P450 3A4 (AID 884). Also: nearly all actives have a fitted effect of over 50% in size. Also: potency is read from the fitted curve at half-maximal effect. The note with it: recombinant CYP3A4, Luciferin-PPXE luminescence; series mostly up to 57.1 µM. An outline of the steps: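 20 nM human CYP3A4 with 25 uM Luciferin-PPXE (at KM) in 200 mM KPO4, preincubated 10 min with compound; NADPH regeneration started a 60 min RT reaction. Luciferin detected by luminescence, normalized to 57 uM ketoconazole as full inhibition.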

The target in assay [4] is Peroxisome proliferator-activated receptor gamma (Homo sapiens) (UniProt P37231). The assay is described as follows: qHTS assay for small molecule agonists of peroxisome proliferator-activated receptor gamma signaling (AID 588536; active = well fitted curve in the direction sought with a large enough effect in the signal ratio, with a control signal flat, not every such curve was filed as active; the % refers to the signal ratio;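 also: 0% = DMSO basal wells and 100% = rosiglitazone at 2 µM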). The note with it: HEK293 PPARg-UAS-bla, beta-lactamase ratio, 16 h, percent of rosiglitazone response, DMSO as zero; series mostly up to 76.7 µM. The method, boiled down:
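PPAR-gamma-UAS-bla HEK293 cells in medium with 1% charcoal/dextran-treated FBS were exposed to compounds for 16 h at 37 C. Beta-lactamase activity was read with CCF4 substrate (405 nm excitation, 460/530 nm emission).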

The target of assay [5] is Vitamin D3 receptor (Homo sapiens) (UniProt P11473). The assay is described as follows: qHTS assay for small molecule antagonists of vitamin D receptor signaling (AID 588541; calls by dose curve;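 also: receptor activated by calcitriol during compound treatment; % is scaled to controls: 0 for no effect and ±100 for the full control effect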). The note with it: HEK293T VDR-UAS-bla, beta-lactamase ratio, antagonist mode; series mostly up to 76.7 µM. The method, boiled down:
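VDR-UAS-bla HEK293T cells (2000/well, 2% charcoal-stripped FBS) were treated with titrated compounds plus 1-alpha,25-dihydroxyvitamin D3 (50 nM or 3 nM final) for 16 h at 37 C. CCF4 beta-lactamase fluorescence was read; Hill fits gave IC50.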

The nature of assay [6]: qHTS assay for small molecule agonists of the antioxidant response element (ARE) signaling pathway (AID 651741; active = well fitted activation curve with a large enough effect in the signal ratio; the % refers to the signal ratio; also: potency is read from the fitted curve at half-maximal effect; as to activation: % of control where 0% means no effect). The note with it: HepG2 ARE-bla reporter, beta-lactamase FRET ratio, 16 h; series mostly up to 96 µM. The method, boiled down: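 ARE-bla HepG2 cells (beta-lactamase reporter under ARE control) were plated at 2,000 cells/well, preincubated 5 h at 37 C/5% CO2, then treated with DMSO-dissolved compounds for 16 h at 37 C; LiveBLAzer B/G FRET substrate added, fluorescence read after 2 h at room temperature.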

The nature of assay [7]: qHTS assay for small molecule activators of the nuclear factor-kappa B (NF-kB) signaling pathway (AID 651749; active = well fitted activation curve with a large enough effect in the signal ratio; the % refers to the signal ratio; also: % of control where 0% means no effect). The note with it: NF-kB-bla ME-180 cells, beta-lactamase FRET ratio, 16 h; stronger effect = higher value. An outline of the steps: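 ME-180 cells stably carrying a beta-lactamase reporter under an NF-kB response element were exposed to compound or DMSO vehicle for 16 hr at 37C, 5% CO2. Pathway activation was read by FRET, since reporter expression disrupts FRET.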

Assay [8] addresses Tumor necrosis factor (Homo sapiens) (UniProt P01375). Put plainly: qHTS assay to identify small molecules that stimulate Tumor Necrosis Factor-alpha (TNF-alpha) secretion (AID 651757; active = well fitted curve in the direction sought with a large enough effect in the signal ratio; the % refers to the signal ratio; also: 0% is about no effect). The note with it: Human cells, HTRF 665/615 ratio; series mostly up to 92.2 µM. The method, boiled down: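 Secreted TNF-alpha from compound-treated THP-1 cells (17 hrs, 37 C) was quantified with a homogeneous time-resolved fluorescence antibody assay.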

The target in assay [9] is Nuclear receptor ROR-gamma (Homo sapiens) (UniProt P51449). The assay is described as follows: qHTS assay for small molecule antagonists of the retinoid-related orphan receptor gamma (ROR-gamma) signaling pathway (AID 651802). Also: nearly all actives have a fitted effect of over 60% in size. Also: potency is read from the fitted curve at half-maximal effect. The note with it: ROR-gamma antagonist cell reporter assay; series mostly up to 92.2 µM. An outline of the steps: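 Antagonism is scored as a fall in luminescence from a RORE-luciferase reporter in CHO cells expressing ROR under a TET-inducible promoter, measured 16hr after doxycycline induction in the presence of compound.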

The nature of assay [10]: Cell Viability - Jurkat (AID 426;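 active = dose-dependent loss of cell ATP signal giving a full or clear fitted curve, ranked by lower potency value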;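 also: potency is read from the fitted curve at half-maximal effect; cells exposed to compound for 40 hours at 37 °C before ATP read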). The note with it: qHTS. An outline of the steps: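 Seed 5000 Jurkat E6-1 cells/well; add compound; incubate 40 hr at 37 °C; add CellTiter-Glo; wait 20 min at room temperature; read luminescence. Fit concentration-response with Hill equation for AC50.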
Assay [11] can be described thus: Cellular Toxicity (caspase-3) SHSY5Y (AID 657). The note with it: SH-SY5Y caspase-3 activation; series mostly up to 91.7 µM. An outline of the steps:
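Luminescent caspase-3/7 readout (aminoluciferin release) in SH-SY5Y cells after 16 h compound exposure in complete medium. Activity scaled between DMSO basal and 10 uM staurosporine as 100%; concentration-response fitted to Hill equation for AC50.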

A short description of assay [12]: Cellular Toxicity (caspase-3) BJ (AID 658).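 Also: 0% = DMSO basal and 100% = 10 µM staurosporine.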 The note with it: BJ fibroblasts, luminescence; Potency: caspase-3 activation; series mostly up to 91.7 µM. An outline of the steps: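 Luminescent aminoluciferin-substrate cleavage reports caspase 3/7 activity in normal human BJ fibroblasts after 16 hr compound exposure at 37 °C. Normalized to DMSO (basal) and 10 uM staurosporine (100%); AC50 from Hill fit of concentration-response.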

The nature of assay [13]: Cellular Toxicity (caspase-3) Mesangial (AID 660).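 Also: combined caspase 3 and 7 activity read by Caspase-Glo luminescence; cells exposed to compound for 16 h before the caspase read.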 The note with it: mesangial cells, normalized: DMSO 0%, 100 µM tamoxifen 100%; series mostly up to 91.7 µM. An outline of the steps:
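Concentration-response qHTS: compound-induced rise in caspase 3/7 luminescence in human mesangial cells after 16 h, normalized to DMSO and 100 uM tamoxifen controls.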

The target of assay [14] is Peroxisome proliferator-activated receptor delta (Homo sapiens) (UniProt Q03181). The assay is described as follows: qHTS assay for small molecule antagonists of peroxisome proliferator-activated receptor delta signaling (AID 588535; active = well fitted inhibition curve with a large enough effect in the signal ratio, with a control signal flat, not every such curve was filed as active; the % refers to the signal ratio). The note with it: HEK293T PPARd-UAS-bla, beta-lactamase FRET ratio, 18 h; series mostly up to 76.7 µM. The method, boiled down: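 GeneBLAzer PPAR-delta-UAS-bla HEK293T cells in medium with 2% charcoal/dextran FBS were preincubated 5 hrs at 37 C, then given compounds, incubated 18 hrs at 37 C, and read by CCF4 beta-lactamase fluorescence; IC50 from Hill fits.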

Assay [15] can be described thus: qHTS assay for small molecule activators of the p53 signaling pathway (AID 651743; active = well fitted activation curve with a large enough effect in the signal ratio, not every such curve was filed as active; the % refers to the signal ratio; also: % of control where 0% means no effect). The note with it: HCT-116 p53RE-bla, beta-lactamase FRET ratio, 16 h; activation: stronger effect = higher value. The method, boiled down:
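p53RE-bla HCT-116 cells with a stably integrated beta-lactamase reporter under p53 response elements were plated, rested 5 hours at 37 C/5% CO2, then exposed to compounds in DMSO for 16 hours at 37 C. LiveBLAzer B/G FRET substrate was read after 2 hours at room temperature.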

The nature of assay [16]: qHTS assay for small molecule antagonists of the retinoid-related orphan receptor gamma (ROR-gamma) signaling pathway - cell viability counter screen (AID 720652; active = well fitted curve in the direction sought with a large enough effect in the repeat runs; an effect the other way counts as inactive or inconclusive;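 also: CHO reporter cells with doxycycline-induced ROR-gamma expression; compound exposure lasted 16 hr before ATP read; % is scaled to controls: 0 for no effect and ±100 for the full control effect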). The note with it: RORgamma reporter cell line viability counter screen; series mostly up to 92.2 µM. The method, boiled down:
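Cytotoxicity is quantified via intracellular ATP (CellTiter-Glo luminescence) in doxycycline-induced CHO ROR response element-luciferase reporter cells treated with compound for 16 hr at 37 C, 5% CO2.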

The nature of assay [17]: qHTS assay for small molecule activators of the human pregnane X receptor (PXR) signaling pathway (AID 720659; call rule not given here; also: 0% is about no effect). The note with it: DPX-2 HepG2 CYP3A4-luciferase, 24 h; series mostly up to 92.3 µM.
The target in assay [18] is Estrogen receptor (Homo sapiens) (UniProt P03372). The assay is described as follows: qHTS assay for small molecule antagonists of estrogen receptor alpha signaling (AID 588513; active = well fitted curve in the direction sought with a large enough effect in the signal ratio, with a control signal flat, not every such curve was filed as active; the % refers to the signal ratio; also: % is scaled to controls: 0 for no effect and ±100 for the full control effect). The note with it: ER-alpha-UAS-bla HEK293, beta-lactamase ratio, antagonist mode; series mostly up to 76.9 µM. The method, boiled down: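 Beta-lactamase reporter, antagonist mode, HEK 293 GripTite cells; 0.5nM E2 stimulus, 18 h, 37 C; CCF4 dye 2 h RT; fluorescence. IC50 and efficacy from Hill fits, normalized to E2 and DMSO.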

For assay [19] the target is unchanged. Put plainly: qHTS assay for small molecule agonists of estrogen receptor alpha signaling (AID 588514; calls by dose curve;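 also: 0% = vehicle only and 100% = reference agonist; nearly all actives have a fitted effect of over 70% in size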). The note with it: ER-alpha-UAS-bla HEK293, beta-lactamase ratio, 18 h; series mostly up to 76.8 µM. An outline of the steps:
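Reporter-gene assay. […] controls beta-lactamase in HEK 293 GripTite cells; after 18 hrs with compound, CCF4 substrate is added for 2 hrs and fluorescence is read.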

The target in assay [20] is Vitamin D3 receptor (Homo sapiens) (UniProt P11473). The assay is described as follows: qHTS assay for small molecule agonists of vitamin D receptor signaling (AID 588543; calls by dose curve;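 also: 0% = DMSO basal and 100% = reference agonist control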). The note with it: HEK293T VDR-UAS-bla, beta-lactamase ratio, 16 h; series mostly up to 76.8 µM. The method, boiled down:
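β-lactamase reporter, VDR-UAS-bla HEK293T, agonist mode. Cells plated 5 h at 37 °C, compound titration 16 h at 37 °C, CCF4 dye 2 h RT, ratio 460/530 nm. Hill fit → EC50, efficacy vs 50 nM 1α,25-(OH)2D3.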

Sequence of Nuclear receptor ROR-gamma (Homo sapiens) (P51449 whole entry, looked up): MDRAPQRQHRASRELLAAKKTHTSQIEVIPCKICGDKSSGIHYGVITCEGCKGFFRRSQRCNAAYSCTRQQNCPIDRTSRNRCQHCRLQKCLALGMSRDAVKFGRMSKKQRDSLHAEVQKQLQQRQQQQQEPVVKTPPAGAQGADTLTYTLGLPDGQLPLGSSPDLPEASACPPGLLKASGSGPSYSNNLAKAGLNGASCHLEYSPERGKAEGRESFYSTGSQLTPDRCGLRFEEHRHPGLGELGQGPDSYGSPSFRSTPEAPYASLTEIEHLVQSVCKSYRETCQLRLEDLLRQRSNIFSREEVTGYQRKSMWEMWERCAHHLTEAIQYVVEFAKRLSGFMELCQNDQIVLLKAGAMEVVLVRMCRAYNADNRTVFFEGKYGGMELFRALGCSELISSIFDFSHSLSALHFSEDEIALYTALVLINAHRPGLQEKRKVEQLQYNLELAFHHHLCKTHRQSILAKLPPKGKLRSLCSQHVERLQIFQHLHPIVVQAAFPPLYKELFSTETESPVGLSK
Sequence of Vitamin D3 receptor (Homo sapiens) (P11473 whole entry, looked up): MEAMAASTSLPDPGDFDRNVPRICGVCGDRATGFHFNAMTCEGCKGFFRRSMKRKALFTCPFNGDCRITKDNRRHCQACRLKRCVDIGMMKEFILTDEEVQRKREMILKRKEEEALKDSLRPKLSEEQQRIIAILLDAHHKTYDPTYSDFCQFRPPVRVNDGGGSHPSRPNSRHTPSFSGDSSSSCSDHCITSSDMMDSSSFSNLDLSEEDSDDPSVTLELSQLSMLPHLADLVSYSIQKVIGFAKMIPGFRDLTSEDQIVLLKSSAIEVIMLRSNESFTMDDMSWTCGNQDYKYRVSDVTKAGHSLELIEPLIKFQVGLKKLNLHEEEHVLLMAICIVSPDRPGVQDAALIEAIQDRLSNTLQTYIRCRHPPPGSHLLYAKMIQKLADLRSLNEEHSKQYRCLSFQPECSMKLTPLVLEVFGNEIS
Sequence of Peroxisome proliferator-activated receptor delta (Homo sapiens) (Q03181 whole entry, looked up): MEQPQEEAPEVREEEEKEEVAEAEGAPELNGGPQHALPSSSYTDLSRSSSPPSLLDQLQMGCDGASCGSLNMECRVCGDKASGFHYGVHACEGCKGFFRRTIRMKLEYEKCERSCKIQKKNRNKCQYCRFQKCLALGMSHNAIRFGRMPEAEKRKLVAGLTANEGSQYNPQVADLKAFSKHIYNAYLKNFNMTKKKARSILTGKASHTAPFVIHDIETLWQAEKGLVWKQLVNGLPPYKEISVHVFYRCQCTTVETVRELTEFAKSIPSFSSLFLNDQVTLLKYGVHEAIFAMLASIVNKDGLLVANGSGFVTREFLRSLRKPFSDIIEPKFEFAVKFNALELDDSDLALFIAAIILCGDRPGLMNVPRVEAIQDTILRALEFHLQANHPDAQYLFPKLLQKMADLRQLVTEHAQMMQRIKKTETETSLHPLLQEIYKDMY
Sequence of Peroxisome proliferator-activated receptor gamma (Homo sapiens) (P37231 whole entry, looked up): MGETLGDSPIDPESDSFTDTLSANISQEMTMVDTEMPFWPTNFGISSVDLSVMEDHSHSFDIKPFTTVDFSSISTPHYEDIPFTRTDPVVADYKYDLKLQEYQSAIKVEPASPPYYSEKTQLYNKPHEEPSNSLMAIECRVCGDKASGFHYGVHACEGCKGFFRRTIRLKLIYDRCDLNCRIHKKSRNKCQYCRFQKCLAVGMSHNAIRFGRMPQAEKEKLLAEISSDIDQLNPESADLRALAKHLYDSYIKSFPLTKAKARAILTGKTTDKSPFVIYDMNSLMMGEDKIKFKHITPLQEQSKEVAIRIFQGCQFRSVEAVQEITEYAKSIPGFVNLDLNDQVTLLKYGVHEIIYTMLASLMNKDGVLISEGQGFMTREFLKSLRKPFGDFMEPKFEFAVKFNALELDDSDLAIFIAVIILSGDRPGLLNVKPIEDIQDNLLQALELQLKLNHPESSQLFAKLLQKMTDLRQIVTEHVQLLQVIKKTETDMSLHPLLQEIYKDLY
Sequence of Estrogen receptor (Homo sapiens) (P03372 whole entry, looked up): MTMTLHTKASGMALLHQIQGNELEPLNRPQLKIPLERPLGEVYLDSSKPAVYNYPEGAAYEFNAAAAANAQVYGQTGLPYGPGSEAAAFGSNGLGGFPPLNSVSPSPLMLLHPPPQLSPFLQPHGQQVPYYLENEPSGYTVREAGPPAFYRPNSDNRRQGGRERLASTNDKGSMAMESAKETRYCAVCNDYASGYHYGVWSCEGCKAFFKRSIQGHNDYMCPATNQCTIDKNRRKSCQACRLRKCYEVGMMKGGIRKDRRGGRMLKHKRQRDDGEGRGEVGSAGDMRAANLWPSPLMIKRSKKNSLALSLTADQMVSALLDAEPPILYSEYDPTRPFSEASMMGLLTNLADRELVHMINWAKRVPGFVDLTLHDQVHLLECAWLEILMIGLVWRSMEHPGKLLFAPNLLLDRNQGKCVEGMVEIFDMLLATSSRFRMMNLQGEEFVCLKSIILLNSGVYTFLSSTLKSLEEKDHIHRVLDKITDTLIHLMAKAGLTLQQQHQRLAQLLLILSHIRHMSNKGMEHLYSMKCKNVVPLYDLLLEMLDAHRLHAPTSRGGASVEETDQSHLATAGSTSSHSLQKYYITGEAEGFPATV
Sequence of Tumor necrosis factor (Homo sapiens) (P01375 whole entry, looked up): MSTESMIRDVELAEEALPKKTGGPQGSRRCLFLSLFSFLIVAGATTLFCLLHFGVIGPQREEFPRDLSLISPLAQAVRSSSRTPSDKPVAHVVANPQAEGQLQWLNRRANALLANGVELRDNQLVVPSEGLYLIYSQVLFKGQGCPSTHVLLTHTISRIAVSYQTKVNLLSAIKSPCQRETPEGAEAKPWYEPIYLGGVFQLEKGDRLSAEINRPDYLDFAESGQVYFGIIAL
Sequence of Cytochrome P450 3A4 (Homo sapiens) (P08684 whole entry, looked up): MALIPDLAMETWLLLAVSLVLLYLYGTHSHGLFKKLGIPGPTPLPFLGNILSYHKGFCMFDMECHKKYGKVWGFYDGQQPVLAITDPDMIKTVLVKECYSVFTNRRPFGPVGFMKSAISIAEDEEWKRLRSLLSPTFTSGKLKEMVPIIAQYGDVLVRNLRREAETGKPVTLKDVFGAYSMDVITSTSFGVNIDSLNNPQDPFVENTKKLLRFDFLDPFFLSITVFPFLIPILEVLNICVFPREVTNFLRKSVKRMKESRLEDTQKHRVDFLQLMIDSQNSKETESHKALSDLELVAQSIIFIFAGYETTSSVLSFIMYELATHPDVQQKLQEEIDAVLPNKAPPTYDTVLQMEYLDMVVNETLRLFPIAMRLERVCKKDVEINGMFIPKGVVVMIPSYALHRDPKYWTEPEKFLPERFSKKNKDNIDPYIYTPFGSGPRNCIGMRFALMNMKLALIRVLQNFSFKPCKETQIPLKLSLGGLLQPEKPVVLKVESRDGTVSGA

Regarding `CC/C=C/C/C=C/C/C=C/CCCCCCCC(=O)OCC`, the activity change, negative = cytotoxicity in assay [1] is -19.6%. The Potency result in [2], in assay [5], in assay [8] and in assay [9] was “inactive” throughout. In addition, the Potency in [3] is 10 µM (active); in assay [6] it was 59.6 µM (active). Besides, the outcome in [4] was inactive. In addition, in assay [7], the activation was -1.38%.

Regarding `O=C(O)/C=C/c1ccc(/C=C/C(=O)O)cc1`, the Potency in [10] was > 92 µM. The Potency result in assay [11], in [12], in [2], in [3], in assay [6] and in assay [9] was “inactive” in each case. Also, the Potency entry in assay [16] was “inactive”. Further, the result in [13], in [14], in [4] and in assay [17] was inactive. The activation is 1.28% in [15] and -0.449% in assay [7].

Regarding `S=C(NC1CCCCC1)NC1CCCCC1`, the Potency in [10] was > 92 µM; in assay [6], 66.8 µM (active). Also, the Potency entry in assay [11], in assay [2], in assay [19], in assay [5], in assay [20] and in assay [8] was “inactive” each time. Moreover, the Potency entry in assay [9] and in [16] was “inactive” each time. Besides, the compound was classed as inactive in [13], in assay [18], in assay [14] and in assay [4]. Also, the activation in assay [7] was -0.887%.

Consider `c1ccc2c(c1)ccc1ccccc12`, for which the Potency in assay [10] is > 92 µM. Besides, the activity change, negative = cytotoxicity in assay [1] is -132% (active). Further, the Potency entry in [12], in assay [2], in assay [3], in assay [19], in assay [5] and in [20] was “inactive” each time. The Potency result in [6], in assay [8], in assay [9] and in [16] was “inactive” each time. Besides, the compound was called inactive in assay [13], in assay [18], in [14], in [4] and in [17]. The activation is -2.61% and 2.1% in assay [15]; -1.69% and -0.971% in assay [7].

For `O=Nc1ccc(Nc2ccccc2)cc1`, the Potency in [10] is 3.86 µM (active); in assay [1], 31.6 µM (active). Moreover, the Potency result in [11] and in assay [12] was “inactive” each time. The call in [13] was inactive. The activation in [7] was -1.21% and -2.86%.

Consider `O=C=Nc1ccc(Cl)c(Cl)c1`, for which the activity change, negative = cytotoxicity in assay [1] is -122% (active). Further, the Potency entry in [11], in assay [12], in assay [19], in [5], in assay [20] and in assay [8] was “inactive” throughout. The compound was called inactive in assay [13], in assay [18] and in assay [17]. The Potency was 75 µM (active) in assay [6] and 33.5 µM (active) in [9]. In addition, in assay [7], the activation was 7.4%.
